{
  "source": "PubChem BioAssay AID602478",
  "about": "(National Center for Advancing Translational Sciences (NCATS), 2012)",
  "note": "Inconclusive results are not listed. Values without a mark were called inactive. Active and inactive are the calls of the source. The call rests on the fitted dose curve; in most records, active means well fitted activation curve with a large enough effect; inconclusive means small, poorly fitted or top-dose-only effect; inactive means flat fitted curve, though single readings scatter.",
  "data": [
    {"target": "Luciferin 4-monooxygenase (Photinus pyralis) (UniProt P08659)", "sequence (P08659 whole entry, looked up)": "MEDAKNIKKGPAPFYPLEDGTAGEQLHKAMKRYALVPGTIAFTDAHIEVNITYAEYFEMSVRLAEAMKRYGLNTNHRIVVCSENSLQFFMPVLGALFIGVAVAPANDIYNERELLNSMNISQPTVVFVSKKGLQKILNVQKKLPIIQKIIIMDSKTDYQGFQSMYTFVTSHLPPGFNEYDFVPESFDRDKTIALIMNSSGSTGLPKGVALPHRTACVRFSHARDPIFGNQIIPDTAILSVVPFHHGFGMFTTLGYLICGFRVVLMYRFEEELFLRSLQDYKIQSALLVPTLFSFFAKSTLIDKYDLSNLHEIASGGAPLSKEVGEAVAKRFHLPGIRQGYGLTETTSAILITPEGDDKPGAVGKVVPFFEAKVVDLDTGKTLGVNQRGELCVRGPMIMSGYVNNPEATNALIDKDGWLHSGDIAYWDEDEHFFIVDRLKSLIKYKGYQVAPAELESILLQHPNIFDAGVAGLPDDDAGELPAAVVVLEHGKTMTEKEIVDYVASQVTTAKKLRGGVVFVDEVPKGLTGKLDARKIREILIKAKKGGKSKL", "assay": "FLuc inhibitory activity for the follow-up compounds in a cell-based translational read-through assay (72 hour incubation)", "settings": "GripTite 293 FLucUGA read-through, luminescence; series mostly up to 38.3 µM; activation (luciferase signal increase): at the top concentration", "from_the_text": "NCGC Assay Overview: Firefly (Photinus pyralis) luciferase is one of the most commonly used transcriptional reporters. It is considered one of the more dynamically responsive reporters - that is, responsive to changes in reporter transcription - as it requires no post-translational modifications and is enzymatically active directly after protein synthesis (Wood, 1998). With no endogenous expression in mammalian cells and without the requirement of external excitation, it offers very little background signal, thus generally providing excellent signal to background for most assays. Previous profiling work to determine the prevalence of compounds that affect FLuc enzymatic activity (PubChem AID 411) identified that ~3% of the MLSMR library (then at ~72K) inhibited FLuc (Auld et al., 2008). […] Of the compounds identified in this profile that inhibited FLuc, 151 compounds were selected for further analysis, in an effort to better understand their mode of inhibiting FLuc. The assay described here was to determine the activity of the compounds in a cell-based firefly luciferase reporter gene assay originally designed to identify compounds that enchanced translational read-through of a FLuc cDNA that contained a premature stop codon (Auld et al., 2009; Auld et al., 2010). Compounds that enhance translational read-through or compounds that stabilize FLuc intracellularly are identified as active compounds in the assay.\nNCGC Assay Protocol Summary: Reagents: Transient transfection of FlucUGA construct: TransFast Transfection Reagent (Promega #E2431); FLucUGA construct (refer to Auld et al., 2009) #GripTite 293 MSR Cell Line (Invitrogen #R795-07) #Complete growth media: DMEM (Invitrogen #11965), 10% HIFBS, 0.1mM MEM NEAA, 5mL/L pen-strep (of 5000U/mL stock), 600ug/mL Geneticin #Assay media: DMEM without phenol red (Invitrogen #21063), 5% charcoal-stripped HIFBS (Hyclone #SH30071.03), 0.1mM MEM NEAA In-house detection reagent: 300mM Tris-HCl, 300mM Trizma base, 300mM MgCl, 1% Triton-X100, 5mM DTT, 500uM Coenzyme A trilithium salt (Sigma #C3019),450uM ATP (Sigma #A7699), 1mM D-luciferin sodium salt monohydrate (Biosynth #L8240) Control compounds used were two known firefly luciferase inhibitors (3-(5-(3-chlorophenyl)-1,2,4-oxadiazol-3-yl)benzoic acid and 5-(2-fluorophenyl)-3-phenyl-1,2,4-oxadiazole), and DMSO. Assay Summary: Transient transfection of FlucUGA construct: Day 1: GripTite cells were plated in T175 flasks at a density of 1.75 x 10^7 cells/T175 flask in complete growth media without Geneticin and allowed to grow ON in a 37 degrees Celsius incubator. Day 2: Cells in T175 flask were transfected - with 10ug of DNA and 30uL Transfast in 12mL complete growth media without serum and without Geneticin for 4 hours at 37 degrees Celsius. After incubation, cells were trypsinized, spun down, and resuspended to a concentration of 3.3 x 10^5 cells/mL in assay media. 6uL of cells in assay buffer were dispensed at 2000cells/well (3.3 x 10^5 cells/mL) into Greiner solid-white TC-treated 1536-well plates using a Multidrop Combi (Thermo Fisher Scientific). Plates were incubated for one hour at 37 degree Celsius, 95% humidity, 5% CO2. These assay plates were then treated with 23nL of compound or DMSO using a Kalypsys pin tool, which allows for delivery of a 12-point titration of each compound to the assay plate, with a final compound concentration ranging from approximately ~38uM to 0.2nM. Assay plates were then incubated for 72 hours. After incubation, plates were washed three times with DPBS (7uL/well). After the third wash, 6uL of DPBS was added to each well. 3uL of 3X luciferase detection reagent was then added to each well using a flying reagent dispenser (FRD). After a 15 minute incubation to allow for cell lysis, luciferase activity was measured using a ViewLux CCD imager (PerkinElmer), with an average exposure time of 2-12 seconds.", "units": {"activation (luciferase signal increase)": "%"}, "values": [
      {"smiles": "CC(C)c1ccc(C(=O)Nc2ccc(-c3nc4ccccc4s3)c(Cl)c2)cc1", "activation (luciferase signal increase)": 0.822},
      {"smiles": "O=C(O)c1ccc(NC(=O)c2cc(S(=O)(=O)N3CCCCC3)c(Cl)cc2Cl)cc1", "activation (luciferase signal increase)": 0.522},
      {"smiles": "CCCOc1cccc(C(=O)Nc2ccc(-c3nc4ccccc4s3)c(Cl)c2)c1", "activation (luciferase signal increase)": 10.8},
      {"smiles": "O=C(Cc1ccc(Cl)cc1)Nc1cccc(C(=O)Nc2ccccc2C(=O)O)c1", "activation (luciferase signal increase)": 1.21},
      {"smiles": "O=C(Nc1ccc(-c2nc3ccccc3s2)cc1)C1=COCCO1", "Potency": "0.318 µM (active)"},
      {"smiles": "O=C(Cc1ccccc1)Nc1ccc(C(=O)Nc2ccccc2C(=O)O)cc1", "activation (luciferase signal increase)": -3.79},
      {"smiles": "O=C(Cc1ccccc1)Nc1ccccc1C(=O)Nc1ccc(C(=O)O)cc1", "activation (luciferase signal increase)": 9.41},
      {"smiles": "COc1ccc(C(=O)Nc2ccccc2C(=O)N/N=C/c2ccc(O)c(OC)c2)cc1", "activation (luciferase signal increase)": -2.18},
      {"smiles": "O=C(Nc1ccccc1C(=O)O)c1ccc(NC(=O)C2CCCO2)cc1", "note": "(stereo not given)", "activation (luciferase signal increase)": 3.56},
      {"smiles": "Cc1c(NS(C)(=O)=O)cccc1-c1nc2ccccc2s1", "activation (luciferase signal increase)": -0.265},
      {"smiles": "O=C(O)c1ccc(NC(=O)c2cccc(NC(=O)c3cccs3)c2)cc1", "activation (luciferase signal increase)": 4.99},
      {"smiles": "Cc1ccc(C(=O)O/N=C(\\N)c2ccccn2)c(Cl)c1", "Potency": "1.26 µM (active)"},
      {"smiles": "Cc1cccc(C(=O)Nc2ccc(-c3nc4ccccc4s3)cc2Cl)c1", "activation (luciferase signal increase)": 5.41},
      {"smiles": "Cc1ccc(C(=O)Nc2cccc(C(=O)O)c2)cc1S(=O)(=O)N1CCCCC1", "Potency": "3.18 µM (active)"},
      {"smiles": "COc1ccc(C(=O)Nc2ccccc2-c2nc3ccccc3s2)c(OC)c1", "activation (luciferase signal increase)": 2},
      {"smiles": "Cc1cccc(C(=O)Nc2ccccc2C(=O)Nc2ccc(C(=O)O)cc2)c1", "activation (luciferase signal increase)": 4.31},
      {"smiles": "Cc1c(NC(=O)C(C)(C)C)cccc1-c1nc2ccccc2s1", "activation (luciferase signal increase)": 16},
      {"smiles": "COc1ccc(-c2cccc(C(=O)Nc3cccc(C(=O)O)c3)c2)cc1", "Potency": "12.6 µM (active)"},
      {"smiles": "O=C(Nc1ccccc1C(=O)O)c1ccc(NC(=O)C2CCCCC2)cc1", "activation (luciferase signal increase)": 1.36},
      {"smiles": "Cc1ccc(C(=O)Nc2ccc(C(=O)O)cc2)cc1S(=O)(=O)Nc1ccccc1", "activation (luciferase signal increase)": 1.36},
      {"smiles": "COc1ccc(C(=O)Nc2cccc(C(=O)O)c2)cc1S(=O)(=O)N1CCCC1", "activation (luciferase signal increase)": 3.95},
      {"smiles": "CC(C)Oc1ccc(C(=O)Nc2ccc(-c3nc4ccccc4s3)cc2)cc1", "activation (luciferase signal increase)": 8.81},
      {"smiles": "c1ccc2sc(-c3ccc4c(c3)OCO4)nc2c1", "Potency": "1.79 µM (active)"},
      {"smiles": "O=C(Nc1ccccc1C(=O)O)c1cccc(C(=O)Nc2ccccc2C(=O)O)c1", "activation (luciferase signal increase)": 2.32},
      {"smiles": "CCOc1ccc2nc(NC(=O)c3cc([N+](=O)[O-])ccc3N3CCOCC3)sc2c1", "activation (luciferase signal increase)": -8.35},
      {"smiles": "Cc1ccc2sc(-c3ccc(NC(=O)c4cc(-n5cnnc5)ccc4Cl)cc3)nc2c1", "Potency": "14.2 µM (active)"},
      {"smiles": "CCOc1ccc2nc(NC(=O)c3cccnc3)sc2c1", "Potency": "3.56 µM (active)"},
      {"smiles": "O=C(COC(=O)c1ccccc1[N+](=O)[O-])c1ccc2c(c1)OCO2", "activation (luciferase signal increase)": 3.99},
      {"smiles": "COc1ccc(Br)cc1C(=O)Nc1ccc(C(=O)O)cc1", "activation (luciferase signal increase)": 6.32},
      {"smiles": "Cc1ccc2nc(-c3ccc(N)cc3)sc2c1", "Potency": "1.42 µM (active)"},
      {"smiles": "CN(C)c1cccc(C(=O)Nc2ccc(-c3nc4ccccc4s3)cc2)c1", "Potency": "1.79 µM (active)"},
      {"smiles": "Cc1ccc2sc(-c3ccc(N)cc3)nc2c1", "Potency": "0.356 µM (active)"},
      {"smiles": "CC(=O)Nc1cccc(C(=O)Nc2ccccc2C(=O)O)c1", "activation (luciferase signal increase)": 7.79},
      {"smiles": "CCOc1ccc2nc(NC(=O)c3ccoc3C)sc2c1", "Potency": "0.449 µM (active)"},
      {"smiles": "Cc1ccc(C(=O)Nc2cccc(C(=O)O)c2)cc1S(=O)(=O)N1CCOCC1", "Potency": "11.3 µM (active)"},
      {"smiles": "COc1ccc2nc(NC(=O)c3ccco3)sc2c1", "Potency": "0.634 µM (active)"},
      {"smiles": "CCc1noc(C)c1C(=O)Nc1nc2ccc(OC)cc2s1", "activation (luciferase signal increase)": 2.59},
      {"smiles": "O=C(Nc1ccccc1C(=O)O)c1cccc(NC(=O)c2ccc(Br)o2)c1", "activation (luciferase signal increase)": 2.35},
      {"smiles": "O=C(O)c1ccc(NC(=O)c2cccc(C(=O)Nc3ccc(C(=O)O)cc3)c2)cc1", "activation (luciferase signal increase)": -0.0974},
      {"smiles": "COc1ccccc1C(=O)Nc1ccc(C(=O)O)cc1", "activation (luciferase signal increase)": 6.84}
    ]}
  ]
}
